This is a sample that favours compounds with a hit; in the whole collection about 12% have one here.
G9a inh: G9a (human) methyltransferase inhibition; Q96KQ7; G9a H3K9 monomethylation, AlphaScreen, 2 h; Potency, µM (top dose mostly 102 µM), for inactives: top-dose activity, negative = inhibition, hits mostly inhibitors; hit rate 8.8% among 350,000; AID 504332; also: % is scaled to controls: 0 for no effect and ±100 for the full control effect; nearly all actives have a fitted effect of over 75% in size
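Chemiluminescent proximity detection of H3K9 monomethylation, read after 10 min bead incubation in the dark. Reaction: 20 nM G9a, 500 nM biotin-H3K9 peptide, 20 uM SAM cofactor, 2 h, room temperature, following 15 min enzyme-compound preincubation.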
BAZ2B inh: BAZ2B (human) inhibition | Q9UIF8 | AlphaScreen BAZ2B-H3K14Ac peptide displacement | Potency, µM (highest dose often 114 µM), for the others: top-dose activity change, negative = inhibition, actives largely listed as inhibitors | hit rate 4.4% among 360,000 | AID 504333; also: % is scaled to controls: 0 for no effect and ±100 for the full control effect; nearly all actives have a fitted effect of over 60% in size
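In this displacement format the biotinylated H3(5-23) peptide acetylated at Lys14 serves as ligand at 50 nM, with BAZ2B at 50 nM in PBS pH 7.4 containing 0.01% Tween-20. Donor and acceptor beads are 10 ug/mL final.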
JMJD2A Tudor inh: inhibitors of human JMJD2A Tudor domain. O75164. AlphaScreen JMJD2A-Tudor / H3K4me3 peptide binding. Potency, µM (doses to about 114 µM), inactives show at the top dose activity change, negative = inhibition, most hits filed as inhibitors. hit rate 4.4% among 390,000; also: % is scaled to controls: 0 for no effect and ±100 for the full control effect; nearly all actives have a fitted effect of over 50% in size
Target sequence (O75164 whole entry, looked up, the tested form may be a part): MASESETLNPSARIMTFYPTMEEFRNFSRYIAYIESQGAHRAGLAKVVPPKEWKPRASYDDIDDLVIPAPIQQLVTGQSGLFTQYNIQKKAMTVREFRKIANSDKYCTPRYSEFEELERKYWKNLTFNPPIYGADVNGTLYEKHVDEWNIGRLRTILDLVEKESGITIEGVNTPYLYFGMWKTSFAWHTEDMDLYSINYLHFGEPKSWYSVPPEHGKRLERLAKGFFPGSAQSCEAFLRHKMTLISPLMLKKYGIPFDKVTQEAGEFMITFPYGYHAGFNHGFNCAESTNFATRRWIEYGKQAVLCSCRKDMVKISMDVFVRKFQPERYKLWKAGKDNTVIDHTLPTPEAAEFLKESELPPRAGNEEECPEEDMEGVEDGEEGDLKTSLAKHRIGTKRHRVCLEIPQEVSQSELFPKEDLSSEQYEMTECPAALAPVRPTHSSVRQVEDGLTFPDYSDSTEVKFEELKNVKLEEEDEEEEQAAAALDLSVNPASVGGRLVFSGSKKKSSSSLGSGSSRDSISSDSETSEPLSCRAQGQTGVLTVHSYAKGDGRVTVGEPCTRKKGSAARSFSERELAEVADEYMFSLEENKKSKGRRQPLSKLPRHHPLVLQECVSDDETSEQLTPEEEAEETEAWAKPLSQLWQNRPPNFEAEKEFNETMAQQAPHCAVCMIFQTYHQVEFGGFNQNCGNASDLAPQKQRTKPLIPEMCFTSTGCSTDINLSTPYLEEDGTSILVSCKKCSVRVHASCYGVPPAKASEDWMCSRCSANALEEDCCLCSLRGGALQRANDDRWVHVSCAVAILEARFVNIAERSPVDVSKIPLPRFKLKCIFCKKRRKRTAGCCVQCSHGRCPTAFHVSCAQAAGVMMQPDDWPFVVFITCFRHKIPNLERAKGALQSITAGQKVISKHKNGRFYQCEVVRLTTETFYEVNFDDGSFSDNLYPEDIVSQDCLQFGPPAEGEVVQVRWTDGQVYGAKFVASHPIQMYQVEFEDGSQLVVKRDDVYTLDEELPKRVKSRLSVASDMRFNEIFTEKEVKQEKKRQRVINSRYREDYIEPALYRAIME
Sfp PPTase inh: Sfp phosphopantetheinyl transferase inhibition; Biochemical Sfp PPTase activity, qHTS; Potency, µM, inactives show largest response in the series, negative = inhibition, hits mostly inhibitors; hit rate 3.5% among 310,000; AID 1490;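 also: the enzyme is Sfp with the accession as filed and its product quenches rhodamine fluorescence; 0% = enzyme reaction without inhibitor and -100% = no enzyme wells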
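Sfp 15 nM + cpd, 15 min RT; start w/ rhodamine-CoA 5 uM, BHQ-2-YbbR 12.5 uM (final); 50 mM Hepes pH 7.6, 10 mM MgCl2, 0.01% NP-40, 0.01% BSA; read 525/598 nm at 0 and 30 min.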
HP1b chromo inh: blocks HP1-beta chromodomain binding to methylated histone tails; AlphaScreen HP1-beta / biotin-H3K9me3 peptide binding; Potency, µM (series often up to 114 µM), for the others: top-dose activity change, negative = inhibition, hits mostly inhibitors; hit rate 0.56% among 390,000; AID 540317; also: nearly all actives have a fitted effect of over 70% in size
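AlphaScreen: HP1-beta (50 nM) preformed 30 min with biotin-H3(1-18)K9me3 peptide (50 nM) in PBS pH 7.4, 0.01% Tween-20. Compound added for 30 min at RT, then streptavidin donor/nickel chelate acceptor beads (10 ug/mL) for 30 min.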
* hit, by the source's call; ? = inconclusive; . = no result given; ! = a repeat was not active; [ ] = dose if it differs, or a comment. Calls follow the shape of the dose curve; as a rule, active = well fitted curve in the direction sought with a large enough effect; inconclusive = small, poorly fitted or top-dose-only effect, or another doubt; inactive = no such curve, though single readings can be large; an effect the other way counts as inactive or inconclusive. Potency is read from the fitted curve at half-maximal effect.

SMILES	G9a inh	BAZ2B inh	JMJD2A Tudor inh	Sfp PPTase inh	HP1b chromo inh
Cc1[nH]n(-c2ccccc2)c(=O)c1N=Nc1cccc([N+](=O)[O-])c1	.	?	?	11%	-9%
Cc1ccc(NC(=O)c2ccc3c(c2)OCCO3)nc1	7%[59 µM]	9%	0%	.	29%
O=C(NCc1cccnc1)C(=O)Nc1nccs1	?	.	.	-22%	.
CCOc1ccc(NC(=O)Cn2ncc3c2-c2cc(C)ccc2OC3)cc1	16%[59 µM]	4%	1%	.	34%
O=C(Cc1ccccc1[N+](=O)[O-])NNC(=O)c1ccncc1	-3%[2.33 µM]	10%	1%	.	20%
Cc1cc(C)cc(Nc2cc(C(=O)NCc3ccccc3)c3ccccc3n2)c1	47%[59 µM]	.	-4%	.	81%
CCc1sc(C(=O)NCc2ccco2)cc1C	-10%	-27%	-24%	19%	-4%
Cc1cc(=O)[nH]c(N/N=C/c2ccc(C)o2)n1	?	-4%	56µM*	?	22%
COc1ccccc1N1CCN(CC(O)COc2ccc(Cl)c(C)c2)CC1 (stereo not drawn)	?	?	89µM*	.	-10%
CCOc1ccccc1N1CCN(C(=O)c2cc3cc(OC)ccc3[nH]2)CC1	35µM*	?	?	-26%	-9%
Fc1ccc(Nc2nc(NCc3ccco3)c3ccccc3n2)cc1	.	?	50µM*	13µM*	-15%
COc1ccc(-c2nc3n(c2C)Cc2ccccc2-3)cc1	-41%	?	-20%	4%	-1%
Nc1nc(SCc2ccccc2)c2[nH]cnc2n1	5%	3%	-18%	14%	26%
CCN(CC)C(=O)COC(=O)c1ccc(O)cc1	20%[59 µM]	6%	-4%	5%	16%
COc1cc(NC(=O)C2CC2)c(OC)cc1NC(=O)CCC(=O)NC1CCN(Cc2ccccc2)CC1	40µM*	-4%	-15%	16%	20%
COC(=O)c1ccc(-n2cc(-c3ccc(OC)cc3)[nH]c2=S)cc1	1.1µM*	-10%	-16%	-23%	13%
COc1cc(/C=C(\C#N)C(=O)Nc2cccc(C(=O)O)c2)ccc1OCc1ccc(Cl)cc1	-48%	45µM*	?	-3%	2%
CCOc1ccc(N2C(=O)CC(NC3CCN(C(=O)c4ccc(F)cc4)CC3)C2=O)cc1 (stereo not drawn)	13µM*	-4%	-17%	2%	54%
O=C(O)c1cc(S(=O)(=O)Nc2ccc3cn[nH]c3c2)ccc1Cl	.	.	89µM*	.	?
Cc1ccc(C(=O)CC2C(=O)N(c3ccccc3)C(=S)N2c2ccccc2)cc1 (stereo not drawn)	-10%[59 µM]	-2%	-9%[57.1 µM]	5%	49%
COc1ccccc1CNS(=O)(=O)c1ccc2[nH]cc(C(=O)O)c(=O)c2c1	-21%[59 µM]	-10%	40µM*	14%	?
COc1ccc(N=c2scc(-c3ccc(S(=O)(=O)N4CCOCC4)cc3)n2CCCO)cc1	25µM*	50µM*	.	6%	.
O=C(Nc1ccc(Nc2ccccc2)cc1)c1ccc(Cl)cc1	.	.	-2%	.	27%
C/C(=N\NC(=O)c1n[nH]c2c1CCC2)c1cccs1	11%[59 µM]	2%	-17%	12%	24%
COc1ccc2[nH]c3c(N4CCN(Cc5ccc6c(c5)OCO6)CC4)ncnc3c2c1	50µM*	50µM*	?	-5%	-25%
SMILES	G9a inh	BAZ2B inh	JMJD2A Tudor inh	Sfp PPTase inh	HP1b chromo inh
COCCSc1ccccc1C(=O)NCCCn1ccnc1	?	-2%	?	45µM*	-8%
Cc1cc(-c2ccc(N=Nc3ccc4c(S(=O)(=O)O)cc(S(=O)(=O)O)c(N)c4c3O)c(C)c2)ccc1N=Nc1ccc2c(S(=O)(=O)O)cc(S(=O)(=O)O)c(N)c2c1O	?	.	.	10µM*!	.
N#Cc1c(-c2ccco2)cc(-c2ccccc2)[nH]c1=O	.	71µM*	?	?	21%
CCOC(=O)c1sc(NC(=O)CCN2CCN(C)CC2)c(C(=O)OCC)c1C	23%[12.7 µM]	?	-27%	20%	3%
O=C(CSCC(=O)OCn1nnc2ccccc2c1=O)Nc1ccc(Cl)cc1	45µM*	-22%	1%	-10%	25%
Oc1ccc(/C=C/c2cc(O)cc(O)c2)cc1	7.9µM*!	-27%	-27%	6%	15%
Cc1ccc(CNC(=O)C2CCCCN2S(=O)(=O)c2ccccc2)cc1 (stereo not drawn)	-6%[59 µM]	5%	11%	10%	20%
Cc1oc(/N=C/c2cccc3ccccc23)c(C#N)c1C	-13%[59 µM]	-5%	35µM*	0%	-36%
COc1ccccc1N1CCN(C(=O)c2oc3ccc(F)cc3c2C)CC1	-11%[59 µM]	-4%	-14%	-11%	23%
COc1cc(OC)cc(C(=O)N(Cc2ccco2)c2c(N)n(Cc3ccccc3)c(=O)[nH]c2=O)c1	.	.	-1%	.	30%
CC1CCN(S(=O)(=O)c2ccc(NC(=O)Cc3ccc(S(=O)(=O)N4CCOCC4)s3)cc2)CC1	4%[0.501 µM]	-29%	-10%	.	28%
CC(C)CNC(=O)/C(C#N)=C1\N=C(NC(=O)c2ccco2)c2ccccc21	.	?	?	?	21%
Cc1cc(NC(=O)c2ccccc2)cc(NC(=O)c2ccccc2)c1C	.	5%	-16%	1%	-16%
O=C(CN1CCN(Cc2ccccc2)CC1)N/N=C\C=C/c1ccco1	?	2%	-12%	-13%	18%
CN1CCN(S(=O)(=O)c2cccc(C(=O)N(C)CC(=O)Nc3ccc(F)c(F)c3F)c2)CC1	1.8µM*	?	-21%	.	15%
COc1cc2c(cc1OC)/C(=C/C(=O)c1ccc(C)cc1)NCC2	50µM*	?	?	-14%	-12%
C=CCNCCCOc1ccc(C(C)(C)c2ccccc2)cc1	10µM*	40µM*	1.6µM*	-65%	?
Cc1cc(NC(=O)C2CC2)ncc1NC(=O)c1ccccn1	?	79µM*	-27%	?	-10%
CC(C)c1ccc(-c2nn(-c3ccccc3)cc2C(=O)NCC2CCCO2)cc1 (stereo not drawn)	3%	7%	-13%	.	7%
O=c1c(-c2cc(-c3ccc(Cl)cc3)nc3c2COc2ccccc2-3)coc2ccccc12	15%[59 µM]	-26%	-25%	.	28%
Cc1ccc(NS(=O)(=O)c2c(C)nc3sccn3c2=O)cc1	10%	-5%	-13%	17%	24%
C=CCN=c1scc(-c2ccccc2)n1/N=C/c1ccccn1	?	28µM*	45µM*	-29%	28µM*

Source: PubChem BioAssay
